The values that follow come from PubChem BioAssay (EPA / NIEHS).

The structures appear in SMILES notation. Several values for one entry are separate records, joined by “and”; a condition that tells them apart may be missing. Equal entries are not always repeated. Records with an inconclusive call do not appear. The source holds several records for some structures; these can differ, active in one and inactive in another. Activity calls are given as the source filed them. The calls were made as follows: active = hit-call score of the fitted dose curve at least 0.9, where 1 is the maximum; inconclusive = response in the unintended direction; inactive = score below 0.9.

Chain of Cellular tumor antigen p53 (Homo sapiens) (P04637 whole entry, looked up, the tested form may be a part): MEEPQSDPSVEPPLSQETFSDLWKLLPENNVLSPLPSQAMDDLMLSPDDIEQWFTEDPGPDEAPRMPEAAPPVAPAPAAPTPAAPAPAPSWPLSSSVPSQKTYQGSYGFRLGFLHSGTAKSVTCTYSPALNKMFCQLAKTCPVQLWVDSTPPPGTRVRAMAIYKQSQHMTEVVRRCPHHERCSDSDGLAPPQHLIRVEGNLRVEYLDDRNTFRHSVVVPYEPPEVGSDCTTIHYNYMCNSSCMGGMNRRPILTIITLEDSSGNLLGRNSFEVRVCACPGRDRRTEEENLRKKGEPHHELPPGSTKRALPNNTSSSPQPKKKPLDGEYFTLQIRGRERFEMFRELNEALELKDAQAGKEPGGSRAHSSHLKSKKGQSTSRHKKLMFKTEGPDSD

The assay concerns the target Cellular tumor antigen p53 (Homo sapiens) (UniProt P04637). Kind of assay: TOX21_p53_BLA_p3_ratio: Tox21 HCT-116 p53 Agonism Beta-lactamase Assay, Ratio, Phase 3 (AID 2283596). The source says: TOX21_p53_BLA_p3 is a cell-based, single-readout assay that uses HCT116, a human intestinal cell line, […] in a 1536-well plate.TOX21_p53_BLA_p3_ratio is an assay readout measuring reporter gene via receptor activity and designed using inducible reporter (beta lactamase induction) detected with GAL4 b-lactamase reporter gene. The signal is derived from the ratio of cleaved (ch2) to uncleaved (ch1) reporter gene substrate used as the measure of target activity.Data from the assay component TOX21_p53_BLA_p3_ratio was analyzed into 1 assay endpoint. This assay endpoint, TOX21_p53_BLA_p3_ratio, was analyzed in the positive analysis fitting direction relative to DMSO as the negative control and baseline of activity. Using a type of inducible reporter, gain-of-signal activity can be used to understand changes in the reporter gene as they relate to the gene TP53. Furthermore, this assay endpoint can be referred to as a primary readout, because this assay has produced multiple assay endpoints where this ratio serves a reporter gene function to understand target activity. To generalize the intended target to other relatable targets, this assay endpoint is annotated to the DNA binding intended target family, where the subfamily is tumor suppressor.
Thawing Method: Place 14 mL of pre-warmed thaw medium into a 15 mL of conical tub. Remove the vial of cells to be thawed from liquid nitrogen and thaw rapidly by placing at 37C in a water bath with gentle agitation for 1-2 minutes. Decontaminate the vial by wiping with 70% ethanol before opening in a biological safety cabinet. Transfer the vial contents drop-wise into 14 mL of thaw medium in a sterile 15-mL conical tub. Centrifuge cells at 900 rpm for 4 minutes and resuspend in thaw medium. Transfer contents to the T75 tissue culture flask containing Thaw Medium and place flask in a humidified 37C/5% CO2 incubator. Switch to growth medium at first passage.Propagation Method: Aspirate medium, rinse once in DPBS, add 0.25% Trypsin/EDTA and swirl to coat the cell evenly. Add an equal volume of Growth Medium to inactivate Trypsin after 2-3 minutes incubation at 37C. Centrifuge cells at 900 rpm for 4 minutes and resuspend in growth medium. Cell should be passage or fed at least twice a week.Assay Protocol: Harvest cells from culture in growth medium and resuspend in assay medium. 2.2 Dispense 4000 cells/5 uL/well into 1536-well black/clear bottom plates using a Multidrop dispenser. After the cells were incubated at 37C for 5 hours, 23 nL of compounds dissolved in DMSO were transferred to the assay plate by a PinTool resulting in a 217-fold dilution. Incubate the plates for 16 hours at 37C, 5% CO2. Add 1 uL of 6X LiveBLAzer FRET B/G (CCF4-AM) Substrate Mixture to each well using a BioRAPTR dispenser and incubate the plates at room temperature for 2 hours. Measure fluorescence intensity at 460 and 530 nm emission and 405 nm excitation by an Envision detector. Data is expressed as the ratio of 460nm/530nm emissions. Add 4 uL of Cell-titer Glo to each well using BioRAPTR and incubate the plates at room temperature for 2 hours. Measure fluorescence intensity by a VewLux plate reader.
With `O=C(C(Cl)Cl)N1CCOC12CCCCC2`, the outcome was inactive. On the same count and under the same terms, the same measure for `NNC(=O)c1cccc(C(=O)NN)c1`: “inactive”; for `Nc1ccc(Cl)cc1Cl`: “inactive”. Take `Nc1cccc(C(F)(F)F)c1`: the outcome was inactive. Regarding `C=C1[C@H]2CC[C@@H]3[C@H]2C(C)(C)CCC[C@]13C`, the result was inactive. Take `C[Si](C)(CCCN)O[Si](C)(C)CCCN`: the outcome was inactive. As to `ON(Cc1ccccc1)Cc1ccccc1`, the result was inactive. Still for that read-out and setting: the same measure for `C=CC(C)(C)C`: “inactive”; for `CCCCCCC(O)CO` (stereo not given): “inactive”. On to `CCOC(=O)CC(C(C)=O)C(C)=O`, for which the outcome was inactive.

Regarding `COc1cc(NC(=O)CC(C)=O)c(OC)cc1Cl`, the result was inactive. Consider `O=C(O)Cc1c(Cl)ccc(Cl)c1Cl`, for which the outcome was inactive.

Regarding `O=C1c2cccc(O)c2C(=O)c2c(O)cc(CO)cc21`, the result was inactive. Usually AC50 stands for the concentration at which the activity in the assay is half-maximal. As to `Nc1ncn([C@@H]2O[C@H](CO)[C@@H](O)[C@H]2O)c(=O)n1`, the result was inactive and the AC50 is 13.4 µM (active). For `c1ccc(CNCc2ccccc2)cc1`, the outcome was inactive. In the case of `O=C1CCCN1CCO`, the outcome was inactive.

Take `O=C(Nc1ccccc1SSc1ccccc1NC(=O)c1ccccc1)c1ccccc1`: the outcome was inactive and the AC50 was 72.5 µM (active). Turning to `O=C1CCCCCCCCCCC(=O)OCCO1`, the result was inactive. With `CN(C)CCCN(C)C`, the result was inactive. Regarding `O=C(Nc1ccccc1)c1ccccc1O`, the result was inactive. Regarding `CC1=NN(c2cc(S(=O)(=O)O)ccc2Cl)C(=O)C1N=Nc1ccccc1` (stereo not given), the outcome was inactive. On the same count and under the same terms, the same measure for `Cc1cccc(C(=O)O)c1`: “inactive”; for `O=C(OCC1CCC2OC2C1)C1CCC2OC2C1` (stereo not given): “inactive”; for `CCC(C)C=O` (stereo not given): “inactive”. `COc1c2ccoc2cc2oc(=O)ccc12`: the outcome was inactive.

Regarding `CCCNC(=O)NS(=O)(=O)c1ccc(Cl)cc1`, the outcome was inactive. `O=C(Nc1cccc(C(F)(F)F)c1)c1cc(Br)cc(Br)c1O`: the AC50 was 306 nM (active) and 746 nM (active).

For the compound `CCOC(=O)c1ccccc1C(=C1C=C(Br)C(=O)C(Br)=C1)c1cc(Br)c(O)c(Br)c1`, the AC50 was 10.4 µM (active). On to `CCCCCCCCCCC=CC#N`, for which the result was inactive. Take `CCCOC(=O)CCCCC(=O)OCCC`: the result was inactive. Regarding `C#CC1(O)CC[C@H]2[C@@H]3CCC4=CCCC[C@@H]4[C@H]3CC[C@@]21C` (stereo not given in full), the AC50 was 86.1 µM (active). In the case of `CO[Si](OC)(OC)c1ccccc1`, the outcome was inactive.

`c1ccc2c(c1)ccc1cc3c(ccc4ccccc43)cc12`: the result was inactive. As for `CC(=O)NS(=O)(=O)c1ccc(N)cc1`, the outcome was inactive. With `NC(CO)(CO)CO`, the outcome was inactive. Take `[Cl][Bi]([Cl])([c]1ccccc1)([c]1ccccc1)[c]1ccccc1`: the AC50 was 76.2 µM (active). For `CC(C)CCCCCOC(=O)CCS`, the result was inactive. Regarding `CNC(=S)NN`, the result was inactive.
